The record followed here is PubChem BioAssay (NCI).

About 79,000 compounds went through this panel and 15% of them were active in at least one assay; those are over-represented in the sample as a whole. Activity calls are given as the source filed them. Cut-off read from the data, not from the text of the source: active = growth inhibition above about 70%; inactive = the rest.

One experiment is described as follows: NCI Yeast Anticancer Drug Screen. Data for the rad50 strain (AID 155).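 Note: 0% = growth of vehicle-only cultures of the same strain.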 Conditions: S. cerevisiae rad50 strain growth inhibition; at 50.0 µM; hits give high values. The method in brief:
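Compounds were tested on a yeast strain with an engineered DNA damage repair alteration; the reported value is growth inhibition normalised to vehicle treatment.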
Consider `COc1ccc(OC)c(NC(=O)c2ccc(Cl)c(Cl)c2)c1`, for which the growth inhibition was -0.5% (inactive).

As for `C/C(Cl)=N\OC(=O)Nc1ccc([N+](=O)[O-])cc1`, the growth inhibition is 34.2% (inactive).

For the compound `Brc1ccccc1N=Nc1ccccc1Br`, the growth inhibition was -13.6% (inactive).

Turning to `COC(=O)C(Cl)=C1CC1`, the growth inhibition was 5.7% (inactive).

For `CC(=O)OC1CC2CCCCC2CC1[N+](C)(C)C` (stereo not given), the growth inhibition is 2.25% (inactive).

In the case of `CC(C)(C(=O)O)c1ccccc1C(=O)c1ccccc1`, the growth inhibition is -10.7% (inactive).

In the case of `CCC1=C(C(C)=O)[C@@H]2CCCCC(C(=O)OC)[C@@H]2C1=O` (stereo not given in full), the growth inhibition is -38.7% (inactive).

For `Nc1cc2[nH]cnc2c(=O)[nH]1`, the growth inhibition is 27.4% (inactive).

As for `Cc1nn(-c2nc(-c3ccc(Br)cc3)cs2)c(C)c1C`, the growth inhibition was 12.9% (inactive).

Take `Cc1cc(-c2ccc(Cl)cc2)c(C#N)c(=S)n1C1OC(CO)C(O)C(O)C1O` (stereo not given): the growth inhibition was -19.4% (inactive).

Take `C/C=C/Sc1ccccc1C(=O)O`: the growth inhibition was -14.3% (inactive).

For `C/C(=N/NC(N)=O)c1c(C)c(Cl)cc(Cl)c1OCCCC(C)C`, the growth inhibition was -8.1% (inactive).

With `CN(C)c1ccc(/C=C(\C#N)c2cccc(F)c2)cc1`, the growth inhibition was -4.85% (inactive).

On to `COc1ccccc1/C=C(\C#N)C(=O)O`, for which the growth inhibition was 15.9% (inactive).

As to `O=C(CC(=O)N1N=C(n2ccc3ccccc32)CC1c1ccccc1)Nc1cccc(Cl)c1` (stereo not given), the growth inhibition is -35.5% (inactive).

For `CC(=O)OC1C/C(C)=C/CCC(C)/C=C/C2(C)CCC(C(C)(C)O)C12` (stereo not given), the growth inhibition is 1.7% (inactive).

Consider `C[N+](C)(C)c1cc2c(nn1)Nc1ccccc1S2`, for which the growth inhibition is 17.4% (inactive).

As for `CCCCCCCCCCCCCCCC(=O)ON1C(=S)NC(C)(c2ccccc2)C1=S` (stereo not given), the growth inhibition is -0.65% (inactive).

Turning to `Cc1ccc(S(=O)(=O)CC(=O)c2ccc(Br)cc2)cc1`, the growth inhibition was -2.7% (inactive).

Take `CCCc1[nH]n(-c2ccccc2)c(=O)c1N=Nc1ccc(Cl)cc1`: the growth inhibition was -4.25% (inactive).

For `Cc1nc(N)nc(CCC(=O)Nc2cccc(C(F)(F)F)c2)c1-c1ccc(Cl)cc1`, the growth inhibition was 12.2% (inactive).

Take `CCOC(=O)Nc1cc(C(F)(F)F)ccc1F`: the growth inhibition is -14.8% (inactive).

Regarding `CCCN(CCC)C(=O)c1ccc(C(C)C)cc1`, the growth inhibition is 11.2% (inactive).

`Cc1cccc(/C=C(\C#N)C(=O)c2ccccc2)c1`: the growth inhibition was -10.6% (inactive).

Turning to `CC(=O)Nc1ccc(/C=c2\sc3nnc(CCC(=O)Nc4ccccc4Cl)n3c2=O)cc1`, the growth inhibition is -16.4% (inactive).

Consider `CCOC(=O)CCC(=O)N(CC)CC`, for which the growth inhibition is 8.7% (inactive).

As for `Cc1cccc(-c2nc3sc(-c4cccc(C)n4)nc3s2)n1`, the growth inhibition was -9.7% (inactive).

With `O=C1C2CC3C(C2)C13`, the growth inhibition was -1.55% (inactive).

As for `CC1COC(C)(C)O1` (stereo not given), the growth inhibition was 19.3% (inactive).

Regarding `Cc1ncnc(N)c1N`, the growth inhibition was 18.3% (inactive).

Consider `Cc1cc([N+](=O)[O-])c(NCCOC(=O)c2ccc([N+](=O)[O-])cc2)c([N+](=O)[O-])c1`, for which the growth inhibition was -24.1% (inactive).

For `Clc1cccc(CC(Br)Br)c1`, the growth inhibition is 14.8% (inactive).

With `Cc1nc2c(cnn2C)c(=O)n1-c1ccccc1Cl`, the growth inhibition was 21.4% (inactive).

`C=CCNC(=S)/N=C/c1c(C(=O)OCC)[nH]n(-c2ccccc2)c1=O`: the growth inhibition was -27.8% (inactive).

For the compound `O=C(CC(=O)c1ccccc1)Cc1ccccc1.O=C(CC(=O)c1ccccc1)Cc1ccccc1.[Cu]`, the growth inhibition was 60% (inactive).

Consider `CN1C(c2ccccc2)=C(C#N)C(=O)CC(c2cccs2)N1C` (stereo not given), for which the growth inhibition was -8% (inactive).

`[O-][n+]1ccc(Cl)cc1`: the growth inhibition is -4.15% (inactive).

Consider `CCCCCCCCCCCCOc1ccc(F)cc1C`, for which the growth inhibition is 6% (inactive).

For `COc1ccc(NS(=O)(=O)c2ccc(NC(=O)NCCCl)cc2)nn1`, the growth inhibition was 13% (inactive).

On to `CC(C)n1c(=S)[nH]c2c(=O)[nH]c(=O)[nH]c21`, for which the growth inhibition was -30.9% (inactive).

The next experiment can be described thus: NCI Yeast Anticancer Drug Screen. Data for the mec2-1 strain (AID 157). Conditions: S. cerevisiae mec2-1 strain, at 50.0 µM, hits give high values. In short, it runs like this: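 Yeast mec2-1 mutant treated with compound. Readout: growth inhibition vs vehicle controls.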
`COc1ccc(OC)c(NC(=O)c2ccc(Cl)c(Cl)c2)c1`: the growth inhibition is 14.3% (inactive).

Regarding `C/C(Cl)=N\OC(=O)Nc1ccc([N+](=O)[O-])cc1`, the growth inhibition was 80.2% (active).

In the case of `Brc1ccccc1N=Nc1ccccc1Br`, the growth inhibition was 3.95% (inactive).

For `COC(=O)C(Cl)=C1CC1`, the growth inhibition was 10.4% (inactive).

Regarding `CC(=O)OC1CC2CCCCC2CC1[N+](C)(C)C` (stereo not given), the growth inhibition is 7.3% (inactive).

Consider `CC(C)(C(=O)O)c1ccccc1C(=O)c1ccccc1`, for which the growth inhibition was 12.1% (inactive).

Take `CCC1=C(C(C)=O)[C@@H]2CCCCC(C(=O)OC)[C@@H]2C1=O` (stereo not given in full): the growth inhibition was -20.3% (inactive).

In the case of `Nc1cc2[nH]cnc2c(=O)[nH]1`, the growth inhibition was 21.9% (inactive).

In the case of `Cc1nn(-c2nc(-c3ccc(Br)cc3)cs2)c(C)c1C`, the growth inhibition is -4.9% (inactive).

In the case of `Cc1cc(-c2ccc(Cl)cc2)c(C#N)c(=S)n1C1OC(CO)C(O)C(O)C1O` (stereo not given), the growth inhibition was -11% (inactive).

As for `C/C=C/Sc1ccccc1C(=O)O`, the growth inhibition is -19.4% (inactive).

With `C/C(=N/NC(N)=O)c1c(C)c(Cl)cc(Cl)c1OCCCC(C)C`, the growth inhibition is -3.05% (inactive).

For `CN(C)c1ccc(/C=C(\C#N)c2cccc(F)c2)cc1`, the growth inhibition is 0.3% (inactive).

With `COc1ccccc1/C=C(\C#N)C(=O)O`, the growth inhibition is -31.3% (inactive).

Consider `O=C(CC(=O)N1N=C(n2ccc3ccccc32)CC1c1ccccc1)Nc1cccc(Cl)c1` (stereo not given), for which the growth inhibition was -15.3% (inactive).

For the compound `CC(=O)OC1C/C(C)=C/CCC(C)/C=C/C2(C)CCC(C(C)(C)O)C12` (stereo not given), the growth inhibition is -10.3% (inactive).

`C[N+](C)(C)c1cc2c(nn1)Nc1ccccc1S2`: the growth inhibition was 3.8% (inactive).

For `CCCCCCCCCCCCCCCC(=O)ON1C(=S)NC(C)(c2ccccc2)C1=S` (stereo not given), the growth inhibition was 5.45% (inactive).

With `Cc1ccc(S(=O)(=O)CC(=O)c2ccc(Br)cc2)cc1`, the growth inhibition is -21.2% (inactive).

For `CCCc1[nH]n(-c2ccccc2)c(=O)c1N=Nc1ccc(Cl)cc1`, the growth inhibition was -6.65% (inactive).

With `Cc1nc(N)nc(CCC(=O)Nc2cccc(C(F)(F)F)c2)c1-c1ccc(Cl)cc1`, the growth inhibition was -2.9% (inactive).

In the case of `CCOC(=O)Nc1cc(C(F)(F)F)ccc1F`, the growth inhibition is -16.2% (inactive).

`CCCN(CCC)C(=O)c1ccc(C(C)C)cc1`: the growth inhibition was 7.05% (inactive).

Turning to `Cc1cccc(/C=C(\C#N)C(=O)c2ccccc2)c1`, the growth inhibition is 15.3% (inactive).

Regarding `CC(=O)Nc1ccc(/C=c2\sc3nnc(CCC(=O)Nc4ccccc4Cl)n3c2=O)cc1`, the growth inhibition is -17.7% (inactive).

`CCOC(=O)CCC(=O)N(CC)CC`: the growth inhibition is 16.6% (inactive).

On to `Cc1cccc(-c2nc3sc(-c4cccc(C)n4)nc3s2)n1`, for which the growth inhibition is 3.05% (inactive).

Turning to `O=C1C2CC3C(C2)C13`, the growth inhibition was -6.9% (inactive).

Take `CC1COC(C)(C)O1` (stereo not given): the growth inhibition was -31.6% (inactive).

On to `Cc1ncnc(N)c1N`, for which the growth inhibition was 14.2% (inactive).

Regarding `Cc1cc([N+](=O)[O-])c(NCCOC(=O)c2ccc([N+](=O)[O-])cc2)c([N+](=O)[O-])c1`, the growth inhibition is -6.55% (inactive).

On to `Clc1cccc(CC(Br)Br)c1`, for which the growth inhibition is 4.45% (inactive).

Turning to `Cc1nc2c(cnn2C)c(=O)n1-c1ccccc1Cl`, the growth inhibition was 17.2% (inactive).

`C=CCNC(=S)/N=C/c1c(C(=O)OCC)[nH]n(-c2ccccc2)c1=O`: the growth inhibition was -19.5% (inactive).

With `O=C(CC(=O)c1ccccc1)Cc1ccccc1.O=C(CC(=O)c1ccccc1)Cc1ccccc1.[Cu]`, the growth inhibition was 22.6% (inactive).

Regarding `CN1C(c2ccccc2)=C(C#N)C(=O)CC(c2cccs2)N1C` (stereo not given), the growth inhibition was 7.45% (inactive).

Consider `[O-][n+]1ccc(Cl)cc1`, for which the growth inhibition is -14.8% (inactive).

As for `CCCCCCCCCCCCOc1ccc(F)cc1C`, the growth inhibition was -1.15% (inactive).

As to `COc1ccc(NS(=O)(=O)c2ccc(NC(=O)NCCCl)cc2)nn1`, the growth inhibition is -0.2% (inactive).

With `CC(C)n1c(=S)[nH]c2c(=O)[nH]c(=O)[nH]c21`, the growth inhibition was -22.4% (inactive).
